About 83,000 compounds went through this panel and 20% of them were active in at least one assay; those are over-represented in the sample as a whole.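 Percent growth is the endpoint: 0 to 100 indicates growth inhibition (40 means 60% inhibition), 0 means no net growth, and negative values indicate cell death.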 Activity calls are given as the source filed them. The calls were made as follows: active = growth percent below 10; inactive = the rest.
Experiments:
Assay in all cases: NCI-60 one-dose screen, 48 h (100 = growth as untreated, 0 = no growth, -100 = all killed)
Conditions in all cases: 10 µM unless noted
SR leukemia = system: SR leukemia
RPMI-8226 leukemia = system: RPMI-8226 leukemia
OVCAR-8 ovarian = system: OVCAR-8 ovarian
OVCAR-5 ovarian = system: OVCAR-5 ovarian
OVCAR-4 ovarian = system: OVCAR-4 ovarian
SK-OV-3 ovarian = system: SK-OV-3 ovarian
IGROV1 ovarian = system: IGROV1 ovarian
OVCAR-3 ovarian = system: OVCAR-3 ovarian
HS 578T breast = system: HS 578T breast
NCI/ADR-RES ovarian = system: NCI/ADR-RES ovarian

Measured: growth

CC(=O)n1nc(C(=O)OC(C)(C)c2ccccc2)c2ccccc21
inactive: SR leukemia 95.3% | RPMI-8226 leukemia 102% | OVCAR-8 ovarian 95.4% | OVCAR-5 ovarian 80.7% | OVCAR-4 ovarian 93% | SK-OV-3 ovarian 88.2% | IGROV1 ovarian 96.7% | OVCAR-3 ovarian 101% | HS 578T breast 100% | NCI/ADR-RES ovarian 89.5%

Nc1cnc(C(=O)NNc2nc3cc(F)ccc3n3cccc23)cn1
inactive: SR leukemia 25.5% | RPMI-8226 leukemia 52.6% | OVCAR-8 ovarian 27.6% | OVCAR-5 ovarian 56.6% | OVCAR-4 ovarian 31.3% | SK-OV-3 ovarian 37.9% | IGROV1 ovarian 26% | OVCAR-3 ovarian 20.9% | HS 578T breast 80.4% | NCI/ADR-RES ovarian 16.2%

CC1CN(S(=O)(=O)c2oc(-c3ccc(Cl)cc3)nc2C#N)CC(C)O1 (stereo not given)
inactive: RPMI-8226 leukemia 24.2% | OVCAR-8 ovarian 54.6% | OVCAR-5 ovarian 100% | OVCAR-4 ovarian 92.4% | SK-OV-3 ovarian 99.9% | IGROV1 ovarian 80.5% | OVCAR-3 ovarian 34.4% | HS 578T breast 98.7% | NCI/ADR-RES ovarian 101%
active: SR leukemia -12.9%

N#Cc1nc(-c2ccc(Cl)cc2)oc1S(=O)(=O)N1CCN(c2ccc(F)cc2)CC1
inactive: SR leukemia 23.9% | RPMI-8226 leukemia 88.4% | OVCAR-8 ovarian 82.3% | OVCAR-5 ovarian 108% | OVCAR-4 ovarian 106% | SK-OV-3 ovarian 98.3% | IGROV1 ovarian 78.8% | OVCAR-3 ovarian 108% | HS 578T breast 103% | NCI/ADR-RES ovarian 101%

COc1cc(C2c3cc(OC(C)=O)c(OC)cc3CC3C(=O)OCC32)ccc1OC(C)=O (stereo not given)
inactive: SR leukemia 108% | RPMI-8226 leukemia 93.1% | OVCAR-8 ovarian 111% | OVCAR-5 ovarian 93.9% | OVCAR-4 ovarian 99.2% | SK-OV-3 ovarian 111% | IGROV1 ovarian 111% | OVCAR-3 ovarian 121% | HS 578T breast 123% | NCI/ADR-RES ovarian 106%

C#Cc1c2c(c(OC)c3c1OCO3)[C@H]([C@H]1OC(=O)c3c1ccc(OC)c3OC)N(C)CC2
inactive: RPMI-8226 leukemia 100% | OVCAR-8 ovarian 95.2% | OVCAR-5 ovarian 101% | OVCAR-4 ovarian 92.7% | SK-OV-3 ovarian 89.5% | IGROV1 ovarian 82.5% | OVCAR-3 ovarian 87.1% | HS 578T breast 99.1% | NCI/ADR-RES ovarian 59.6%
active: SR leukemia 9.19%

CCOC(=O)[C@@H]1CSC(CC)=C(C(=O)O)N1
active: SR leukemia -11.1% | RPMI-8226 leukemia -32%
inactive: OVCAR-8 ovarian 101% | OVCAR-5 ovarian 107% | OVCAR-4 ovarian 117% | SK-OV-3 ovarian 69.1% | IGROV1 ovarian 109% | OVCAR-3 ovarian 128% | HS 578T breast 109% | NCI/ADR-RES ovarian 113%

COc1ccc2c(c1)CC[C@H](O)/C2=C/c1cc(OC)c(OC)c(OC)c1
active: SR leukemia -5.45% | OVCAR-3 ovarian -18.3% | NCI/ADR-RES ovarian 6.93%
inactive: RPMI-8226 leukemia 34.3% | OVCAR-8 ovarian 16.1% | OVCAR-5 ovarian 61% | OVCAR-4 ovarian 41.1% | SK-OV-3 ovarian 13.9% | IGROV1 ovarian 27.8% | HS 578T breast 33.3%

O=C(CSc1nc2ccc([N+](=O)[O-])cc2[nH]1)Nc1ccc([N+](=O)[O-])cc1
inactive: SR leukemia 10.7% | OVCAR-8 ovarian 14.4% | OVCAR-5 ovarian 63.3% | SK-OV-3 ovarian 27% | IGROV1 ovarian 37.7% | OVCAR-3 ovarian 18.5% | HS 578T breast 31.7% | NCI/ADR-RES ovarian 36.3%
active: RPMI-8226 leukemia -17.5% | OVCAR-4 ovarian 1.39%

COc1cc2ncnc(Nc3ccc(S(=O)(=O)Nc4cc(C)on4)cc3)c2cc1OCCCN1CCN(c2ccc(F)cc2)CC1
inactive: SR leukemia 107% | RPMI-8226 leukemia 114% | OVCAR-8 ovarian 103% | OVCAR-5 ovarian 102% | OVCAR-4 ovarian 116% | SK-OV-3 ovarian 93% | IGROV1 ovarian 107% | OVCAR-3 ovarian 87.6% | HS 578T breast 90.7% | NCI/ADR-RES ovarian 107%

COc1ccc2c(c1)N(CCO)C1=C(C(=O)OC1)C2c1cccc(F)c1 (stereo not given)
active: OVCAR-3 ovarian -16.7%
inactive: SR leukemia 16% | RPMI-8226 leukemia 21.3% | OVCAR-8 ovarian 11% | OVCAR-5 ovarian 44.6% | OVCAR-4 ovarian 51.5% | SK-OV-3 ovarian 23.2% | IGROV1 ovarian 34.5% | HS 578T breast 34.2% | NCI/ADR-RES ovarian 15.6%

C#CCOc1ccc2ncnc(Nc3ccc(NC(=O)C=C)cc3)c2c1
inactive: OVCAR-5 ovarian 12.2% | OVCAR-4 ovarian 35% | SK-OV-3 ovarian 90.6% | HS 578T breast 14.9% | NCI/ADR-RES ovarian 67%
active: SR leukemia -23% | RPMI-8226 leukemia -29.4% | OVCAR-8 ovarian 0.598% | IGROV1 ovarian -59% | OVCAR-3 ovarian -22.3%

From PubChem BioAssay (NCI)
